Laboratory results published in PubChem BioAssay.
The source made the active and inactive calls.

Experiments:
Albumin (Bos taurus) = Albumin (Bos taurus) (UniProt P02769); experiment: bovine serum albumin binders on microarray, profiling panel, artefact control for SMM control protein annotation, biochemical, small-molecule microarray, Alexa647 label, 635/667 nm fluorescence (AID 1118); settings: BSA-A647 binding, fluorescence 635 nm, higher = more signal;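 also: score merges 667 nm emission intensity and signal-to-noise per printed compound spot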
[1] = small-molecule microarray binders of probe aXIP, primary screen, biochemical, NeuroSMM set, 635/667 nm fluorescence (AID 1119); settings: higher = more signal, called active from +8 up or from −8 down;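 also: probe is the protein aXip251-270 applied at 1 µg/mL to compound-printed slides; binding of probe to printed compounds measured as 667 nm fluorescence plus signal to noise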
[2] = small-molecule binders of probe aNOTCH3, primary screen, biochemical, small-molecule microarray, 635/667 nm fluorescence (AID 1120); settings: higher = more signal;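 also: probe is a biotin-tagged antibody raised against NOTCH3 rather than NOTCH3 protein; score merges spot fluorescence near 667 nm with spot signal to noise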
[3] = small-molecule binders of probe aNOTCH2, primary screen, biochemical, small-molecule microarray, 635/667 nm fluorescence (AID 1121); settings: higher = more signal;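 also: score merges feature fluorescence read at 667 nm with its signal to noise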
[4] = target: Carbonic anhydrase 2 (Homo sapiens) (UniProt P00918); experiment: CAII small-molecule binders, profiling panel, biochemical, small-molecule microarray, Alexa647-labelled CAII (AID 1122); settings: CAII-A647 binding fluorescence, higher = more signal
[5] = COS7 lysate on small-molecule microarray, probe aHis, 635 nm (AID 1123); settings: COS7 cell lysate, fluorescence, higher = more signal;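 also: z-score combines 667nm fluorescence intensity with signal-to-noise per printed compound spot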
[6] = compound binding in COS7 lysate, probe aLAP1, primary screen, cell lysate, small-molecule microarray (AID 1124); settings: probe aLAP1, fluorescence, higher = more signal;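 also: lysate comes from COS7 cells expressing LAP1 and is applied at 0.3 µg/mL; score merges spot fluorescence near 667 nm with signal-to-noise over triplicate slides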
Sam68 (KHDRBS1) = experiment: Sam68 small-molecule binders, primary screen, biochemical, small-molecule microarray, 635 nm fluorescence (AID 1125); settings: small-molecule microarray binding, higher = more signal;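 also: score merges 667 nm channel intensity with signal to noise over triplicate slides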
[7] = test system: Chordin-like protein 2 (CHRDL2); experiment: CHRDL2 small-molecule binders, primary screen, biochemical, small-molecule microarray, 635 nm fluorescence (AID 1126); settings: small-molecule microarray binding, fluorescence 635 nm; higher = more signal;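 also: printed compound slides probed with Chrdl2 protein at 4 µg/mL for 1 h at 4 C; score merges 667 nm emission intensity with signal to noise over three replicate slides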
[8] = target: Concanavalin-A (Canavalia ensiformis) (UniProt P02866); experiment: ConA small-molecule binders, primary screen, artefact control for SMM control protein annotation, biochemical, small-molecule microarray, Alexa647 label, 635 nm (AID 1127); settings: ConA-A647 binding fluorescence, higher = more signal;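 also: z combines 667 nm emission intensity with signal-to-noise across three replicate slides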
Concanavalin-A (Canavalia ensiformis), sequence (P02866 whole entry, looked up): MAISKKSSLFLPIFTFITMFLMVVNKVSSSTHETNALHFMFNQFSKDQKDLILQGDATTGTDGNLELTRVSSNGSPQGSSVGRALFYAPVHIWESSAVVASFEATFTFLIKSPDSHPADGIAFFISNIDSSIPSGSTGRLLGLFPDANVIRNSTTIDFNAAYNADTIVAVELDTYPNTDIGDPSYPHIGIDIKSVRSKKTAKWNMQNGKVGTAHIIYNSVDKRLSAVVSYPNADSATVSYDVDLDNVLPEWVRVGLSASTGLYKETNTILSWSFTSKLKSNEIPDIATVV

Albumin (Bos taurus), sequence (P02769 whole entry, looked up): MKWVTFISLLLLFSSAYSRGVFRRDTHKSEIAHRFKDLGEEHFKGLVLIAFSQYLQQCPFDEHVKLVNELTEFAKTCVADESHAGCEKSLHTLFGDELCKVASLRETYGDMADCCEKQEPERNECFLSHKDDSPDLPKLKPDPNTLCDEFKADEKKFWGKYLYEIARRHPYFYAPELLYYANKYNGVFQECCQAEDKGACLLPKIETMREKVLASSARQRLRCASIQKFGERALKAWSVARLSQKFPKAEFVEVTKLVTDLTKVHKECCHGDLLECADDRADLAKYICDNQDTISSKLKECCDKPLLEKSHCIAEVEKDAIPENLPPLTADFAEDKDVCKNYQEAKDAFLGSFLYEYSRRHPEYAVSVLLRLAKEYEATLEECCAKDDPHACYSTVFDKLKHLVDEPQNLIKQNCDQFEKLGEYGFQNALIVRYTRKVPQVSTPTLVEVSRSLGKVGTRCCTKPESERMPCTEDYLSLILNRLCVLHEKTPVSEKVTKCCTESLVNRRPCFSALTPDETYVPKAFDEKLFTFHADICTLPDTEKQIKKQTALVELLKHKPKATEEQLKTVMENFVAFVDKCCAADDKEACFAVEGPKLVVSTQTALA

Row | Compound | composite z-score (Albumin (Bos taurus)) | composite Z-score [1] | composite z-score [2] | composite z-score [3] | composite z-score [4] | composite z-score [5] | composite z-score [6] | composite z-score (Sam68 (KHDRBS1)) | composite z-score [7] | composite z-score [8]
1 | O=c1cccc(-c2cccc3ccccc23)o1 | 0.702 | 0.276 (inactive) | -0.0377 | 0.0135 | 0.475 | 0.458 | 0.871 | 0.11 | -0.671 | -0.511
2 | O=C1OCCC=C[C@H]2OC34C=CCN(CCN5CCOCC5)C(=O)[C@H]3N(CCO)C(=O)[C@@H]4C12 (stereo not given in full) | -0.188 | -0.7 (inactive) | 0.16 | -0.202 | 0.72 | -0.219 | -0.193 | -1.08 | 0.112 | -0.916
3 | COc1ccc([Si](C)(C)[C@H]2[C@H](CC(=O)N3CCC[C@H]3CO)O[C@@]3(C(=O)N(Cc4cccc(N5CCC5=O)c4)c4ccccc43)[C@@H]2C)cc1 | -0.654 | -0.804 (inactive) | 0.229 | -0.0392 | 0.395 | 0.789 | -0.0115 | 1.31 | 0.95 | 0.759
4 | O=C(NCC(F)(F)F)[C@@H]1c2ccccc2C(=O)N(Cc2ccccc2)[C@H]1c1ccc(CO)cc1 | -1.27 | 0.111 (inactive) | -0.354 | -0.0586 | 0.723 | 1.08 | 0.345 | -0.141 | -1.57 | -0.331
5 | CCCCN1CC=CC23O[C@@H]4/C=C\CCCOC(=O)C4[C@H]2C(=O)N(C(C)CO)[C@@H]3C1=O (stereo not given in full) | 0.962 | 0.727 (inactive) | -0.222 | -0.151 | 0.839 | 0.296 | 0.203 | -0.296 | 0.112 | -1.23
6 | CC(C)C(O)C1C=CC2C(=O)N(C)C(=O)C2N1N1CCCCC1 (stereo not given) | 0.867 | 0.875 (inactive) | 0.143 | 0.0994 | 0.773 | 2.2 | 0.111 | 0.832 | 0.117 | 0.657
7 | COCCOC(=O)N1C(=O)[C@@]2(c3cc(C#CCCO)ccc31)[C@H](C(=O)NC[C@H](O)c1ccccc1)[C@H]1C(=O)O[C@H](c3ccccc3)[C@H](c3ccccc3)N1[C@@H]2c1ccc(OCCO)cc1 | 0.536 | 0.192 (inactive) | 0.264 | -0.155 | 0.581 | 1.72 | 0.684 | 1.3 | 0.534 | 1.13
8 | Cc1ccccc1/C=C/C=O | -0.699 | -0.0934 (inactive) | -0.19 | -0.171 | -0.293 | -0.256 | -0.298 | -1.35 | -0.56 | -0.485
9 | C=CCC(OC(C)=O)[C@@H]1[C@@H](N(Cc2cc3ccccc3o2)C(=O)c2ccc(-c3ccccc3)cc2)c2cc(OCCCO)ccc2N1C(=O)Cc1ccc2ccccc2c1 (stereo not given in full) | -0.0043 | -0.12 (inactive) | -0.0716 | -0.166 | -0.127 | 0.466 | 0.255 | -0.156 | 0.213 | -0.136
10 | Cc1ccc(S[C@]2(C(=O)NCCCN(C)C)CC(=O)N(C(C)C)[C@@H]2c2ccc(CO)cc2I)cc1 | 0.746 | -0.181 (inactive) | -0.004 | -0.127 | 0.721 | 1.23 | 0.693 | 0.271 | -0.0376 | 0.257
11 | [N-]=[N+]=NCc1ccccc1[C@H]1OC(c2ccc(OCCCO)cc2)=N[C@@]1(Cc1ccccc1)C(=O)NCC(O)CO (stereo not given in full) | 0.691 | 0.0638 (inactive) | 0.506 | -0.0013 | 0.76 | 3.42 | 0.941 | 0.966 | -0.609 | -0.0213
12 | CC(C)(C)OC(=O)CC[C@@]1(C(=O)NCC(O)CO)N=C(c2ccc(OCCCO)cc2)O[C@@H]1c1ccccc1 (stereo not given in full) | 1.01 | 0.595 (inactive) | 0.178 | -0.0896 | 0.892 | 3.67 | 1.34 | 0.965 | -1.65 | 0.537
13 | CC(=O)n1cc(C(O)C2C=CC3C(=O)N(c4ccccc4)C(=O)C3N2Nc2ccc(C#N)cc2)c2ccccc21 (stereo not given) | 0.938 | -0.187 (inactive) | 0.307 | 0.0753 | 0.798 | 2.7 | 0.53 | 1.31 | -0.776 | 0.876
14 | COC(=O)[C@@]1(Cc2ccc(F)cc2)[C@H]2c3cc(C(=O)N(C)C)n(CCCNc4ccc(C(F)(F)F)cc4Cl)c3C[C@H]2CN1C(=O)c1ccccc1 | 1.03 | -0.214 (inactive) | 0.568 | 0.116 | 0.778 | 2.87 | 0.12 | 1.3 | -0.841 | 1.17
15 | CCCCC(=C=CC[C@H](O)c1ccccc1OCCO)C[C@H](O)c1cc(Cl)cc(Cl)c1O | 0.233 | 0.45 (inactive) | -0.0448 | -0.175 | 0.649 | 0.499 | 0.569 | 0.811 | -0.473 | 0.907
16 | C[n+]1ccc2ccc(O)cc2c1 | -0.567 | -0.269 (inactive) | -0.0044 | -0.102 | 0.596 | 0.403 | 0.854 | 0.14 | 1.27 | 0.369
17 | CCOC(=O)C[C@H]1[C@H](OC(=O)c2ccc(C(=O)c3ccccc3)cc2)[C@@H](NC(=O)c2ccc3ccccc3n2)c2cc(OCCCO)ccc2N1C(=O)c1ccc2ccccc2n1 | 0.802 | 0.525 (inactive) | 0.16 | -0.101 | 0.245 | 0.847 | 0.808 | 0.616 | -0.0787 | 0.564
18 | C=CCC(OC(C)=O)[C@@H]1[C@@H](N(Cc2cc3ccccc3o2)C(=O)c2cccc3ccccc23)c2cc(OCCCO)ccc2N1C(=O)Cc1ccc2ccccc2c1 (stereo not given in full) | 0.398 | 0.182 (inactive) | 0.0496 | -0.0928 | 0.0704 | 0.256 | 0.0592 | -0.301 | 0.16 | 0.106
19 | COC(=O)[C@@]1(Cc2ccc(OC)cc2)[C@H]2c3cc(C(=O)N4CCCC4)n(CCc4ccccn4)c3C[C@H]2CN1C(=O)c1ccccc1 | 0.348 | 0.868 (inactive) | 0.268 | 0.0746 | 0.862 | 3.52 | 0.425 | -0.724 | -0.236 | 0.949
20 | COCCCNC(=O)[C@@]1(Cc2ccccc2I)c2ccccc2C(=O)N(Cc2ccccc2)[C@H]1c1ccc(CO)cc1 | -1.09 | -0.0662 (inactive) | -0.265 | -0.162 | 0.574 | 0.817 | -0.665 | 0.337 | -1.47 | -1.3
21 | O=C(NCc1ccccc1)[C@@H]1c2ccccc2C(=O)N(Cc2cc(F)cc(C(F)(F)F)c2)[C@H]1c1ccc(CO)cc1 | 0.491 | 0.318 (inactive) | -0.0477 | -0.124 | 0.589 | 1.67 | 0.662 | 1.27 | 0.161 | 0.769
22 | COc1ccc(C(=O)Nc2cccc(CN3C(=O)[C@@]4(O[C@@H](CCn5cc([C@H](O)c6ccccc6)nn5)[C@H]([Si](C)(C)c5ccc(OC)cc5)[C@H]4C)c4ccccc43)c2)cc1 | -0.455 | 0.257 (inactive) | 0.123 | -0.053 | 0.113 | 1.16 | 0.0494 | 0.459 | 0.078 | 0.791
23 | COCCCNC(=O)[C@]1(Cc2ccccc2N=[N+]=[N-])N=C(c2ccc(OCCCO)cc2)O[C@@H]1c1ccccc1CN=[N+]=[N-] | 0.522 | 0.0955 (inactive) | 0.523 | 0.202 | 0.398 | 2.51 | 0.561 | 1.12 | 0.228 | 1.13
24 | C=CCNC(=O)[C@H]1[C@@H]2C(=O)O[C@@H](c3ccccc3)[C@@H](c3ccccc3)N2[C@@H](c2ccc(OCCO)cc2)[C@]12C(=O)N(C(=O)OCCOC)c1ccc(C#CC3(O)CCCCCC3)cc12 | -1.02 | -0.586 (inactive) | 0.373 | 0.308 | 0.615 | 1.9 | 1.5 | 1.3 | 1.1 | 1.07
25 | C=C(COC)/C(=C/C[C@H](OC(C)=O)c1ccccc1OCCO)c1cnc2ccccc2c1 | 0.185 | 0.115 (inactive) | -0.0044 | -0.14 | 0.648 | 0.649 | -0.186 | 1.06 | 1 | 0.49
26 | CC(C)C(=C=CC[C@H](O)c1ccccc1OCCO)CCO | -0.415 | -0.172 (inactive) | -0.0947 | -0.045 | 0.707 | 0.989 | 0.342 | 0.829 | -0.332 | -0.284
27 | COCCOC(=O)N1C(=O)[C@@]2(c3ccccc31)[C@H](C(=O)N1CCCCCCC1)[C@H]1C(=O)O[C@H](c3ccccc3)[C@H](c3ccccc3)N1[C@@H]2c1ccccc1OCCO | 0.911 | 3.89 (inactive) | 1.5 | 0.699 | 0.838 | 3.32 | 1.19 | 1.29 | 1.32 | 1.2
